Holding throughout (test): PBM binding z-score (relative to random genomic background probes); higher = stronger binding; sequences stand for … in GC…GCGATTGACAGCGTAGAATGAAGG
Experiment [1] has as its system RARb homodimer (NR concentration 270 nM). The method, boiled down: (§1)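 Ligand-free nuclear receptor dimers were bound for 1 h to custom Agilent 4×180K protein-binding microarrays. Detection used antibodies against each partner (one per run). Binding z-scores rest on regression-normalized fluorescence, with random background probes as the reference.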
The test system of experiment [2] is RARg:RXRa (NR concentration 270 nM, RXRa partner concentration 90 nM). The method, boiled down: as §1
In experiment [3] the test system is RARg homodimer (NR concentration 270 nM). The method, boiled down:
as §1

Experiment [4] relates to RXRa DBDmut IVT, anti-RXR (DBD mutation: RXRa K156A/R161A, NR concentration 90 nM). The method, boiled down: as §1
Experiment [5] has as its system RXRa homodimer (NR concentration 180 nM). The method, boiled down: as §1
The test system of experiment [6] is THRa:RXRa (NR concentration 90 nM, RXRa partner concentration 90 nM). The method, boiled down:
as §1

Experiment [7] relates to THRa homodimer (NR concentration 90 nM). The method, boiled down:
as §1

Experiment [8] concerns VDR homodimer (NR concentration 270 nM). The method, boiled down: as §1

From the supplement of paper PMC6555819 come the findings set out here.

Consider CAAACTAGGTCAAGATCAAAGTCGGTTTGTGCCA, for which the PBM binding z-score was found to be 2.77 in experiment [1]; 3.45 in experiment [2]; 4.74 in experiment [3]; 1.66 in experiment [4]; 2.69 in experiment [5]; 2.75 in experiment [6]. Moreover, the PBM binding z-score in experiment [7] is 0.747; in experiment [8], 0.787.

Take ACTATTAGTTGACTTATGGCAACCGATACGACGC: the PBM binding z-score came to 0.102 in experiment [1]; 0.814 in experiment [2]; 0.872 in experiment [3]; 0.726 in experiment [4]; 0.823 in experiment [5]; 0.347 in experiment [6]. The results for the PBM binding z-score in experiment [7] and in experiment [8] were -0.0591 and 0.143, respectively.

For CAGCCTAGGTCAGGGCCAGTAGAGGAGGAACGTT, the PBM binding z-score in experiment [1] is 2.31; in experiment [2], 2.91; in experiment [3], 3.9; in experiment [4], -0.543; in experiment [5], 1.35; in experiment [6], 1.88. The PBM binding z-score in experiment [7] came to 0.411; in experiment [8], 0.169.

CGTCAAAGTTCAACTACGGTAACGTAAAGCACGC: the PBM binding z-score stood at 4.21 in experiment [1]; 5.89 in experiment [2]; 6.48 in experiment [3]; 4.64 in experiment [4]; 5.18 in experiment [5]; 4.23 in experiment [6]. The PBM binding z-score in experiment [7] is -0.22; in experiment [8], 3.69.

As to TAGCTTAGGTCAGATCGGGCCAGTATACGCTATA, the PBM binding z-score in experiment [1] was 2.23; in experiment [2], 2.89; in experiment [3], 3.71; in experiment [4], -0.0319; in experiment [5], 1.47; in experiment [6], 4.3. The PBM binding z-score in experiment [7] is 0.376; in experiment [8], -0.357.

For TTACCAAGGTGAGCTGAGGTCGTTGGTCCAACTC, the PBM binding z-score in experiment [1] was 1.6; in experiment [2], 1.2; in experiment [3], 0.604; in experiment [4] it was -0.219; in experiment [5] it was 1.34; in experiment [6] it was 4.45. Also, the figures for the PBM binding z-score in experiment [7] and in experiment [8] were 2.2 and 2.56, respectively.

Regarding CCTTACGGGTCAAGGTTATAGAACGGGTGGTACG, the PBM binding z-score was 3.67 in experiment [1]; 4.92 in experiment [2]; 4.97 in experiment [3]; 0.482 in experiment [4]; 5.58 in experiment [5]; 3.02 in experiment [6]. Also, the results for the PBM binding z-score in experiment [7] and in experiment [8] were 0.782 and 1.14, respectively.
